In all, about 290,000 compounds went through this assay and about 3,000 (1%) were called active. Rule as the data show it: active = inhibition mostly above about 36% (no sharp cut-off); inactive = mostly below about 34%. The sample as a whole holds a higher share of actives than the screen did.
Each compound was assayed against T1, Nucleotide-binding oligomerization domain-containing protein 1, Homo sapiens (UniProt Q9Y239) (assay: NOD1 signaling inhibitors, primary screen, cell-based, luminescence, uHTS (AID 1578)).
T1 sequence (whole entry): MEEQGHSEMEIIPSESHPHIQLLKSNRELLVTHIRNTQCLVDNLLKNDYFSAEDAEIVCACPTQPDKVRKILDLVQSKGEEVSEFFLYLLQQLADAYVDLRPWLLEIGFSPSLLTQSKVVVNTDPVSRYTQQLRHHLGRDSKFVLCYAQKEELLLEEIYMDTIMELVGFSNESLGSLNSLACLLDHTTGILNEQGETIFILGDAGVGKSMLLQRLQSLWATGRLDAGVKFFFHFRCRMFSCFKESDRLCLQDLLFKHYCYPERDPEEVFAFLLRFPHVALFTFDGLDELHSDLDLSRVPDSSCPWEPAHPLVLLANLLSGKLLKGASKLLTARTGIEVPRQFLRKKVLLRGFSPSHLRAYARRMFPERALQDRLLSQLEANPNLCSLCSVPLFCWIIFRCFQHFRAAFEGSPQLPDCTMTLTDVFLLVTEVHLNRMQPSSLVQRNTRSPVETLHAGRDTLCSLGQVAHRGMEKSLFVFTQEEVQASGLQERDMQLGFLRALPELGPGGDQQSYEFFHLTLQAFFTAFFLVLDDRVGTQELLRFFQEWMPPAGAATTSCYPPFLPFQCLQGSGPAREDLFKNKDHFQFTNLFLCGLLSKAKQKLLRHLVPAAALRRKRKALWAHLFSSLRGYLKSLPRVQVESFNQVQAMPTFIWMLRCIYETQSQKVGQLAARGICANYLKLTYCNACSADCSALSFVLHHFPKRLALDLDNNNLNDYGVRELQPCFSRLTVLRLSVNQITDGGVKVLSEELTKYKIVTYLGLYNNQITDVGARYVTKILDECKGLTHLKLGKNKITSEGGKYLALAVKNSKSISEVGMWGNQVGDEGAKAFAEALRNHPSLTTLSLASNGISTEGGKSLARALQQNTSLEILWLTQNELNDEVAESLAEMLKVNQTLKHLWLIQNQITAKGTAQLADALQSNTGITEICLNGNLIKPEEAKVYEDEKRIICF
In the case of CC1CCC/C=C/C(=O)c2c(O)cc(O)cc2CC(=O)O1 (configuration not stated), the outcome was “active”. O=C(O)CCSc1nnc(-c2ccc3c(c2)OCO3)o1 was tested, and the outcome was “active”. With O=C(Nc1nnc(-c2ccccc2Cl)o1)c1ccc(S(=O)(=O)N2CCCCCC2)cc1 the outcome was “active”. In the case of O=c1cc(C(F)(F)F)[nH]c2ccc(C(F)(F)F)cc12, the outcome was “active”. With CN(C)S(=O)(=O)c1cccc(NC(=O)c2ccc(COc3ccccc3)cc2)c1 the outcome was “active”. O=C(NC(=S)N(CCCCO)C1CCCCC1)c1sc2ccccc2c1Cl was tested, and the outcome was “active”. For Br.CCCCCCCCCCn1ccc(=N)cc1, the outcome was “active”. For O=c1c(C(c2ccccc2)c2c(O)sc3ccccc3c2=O)c(O)sc2ccccc12, the outcome was “active”. With COc1ccc(/C=C2\Sc3ccc(C(=O)N4CCN(Cc5ccccc5)CC4)cc3N(C)C2=O)cc1OC the outcome was “active”. CC(=O)N1CC(C)Sc2ccc(S(=O)(=O)NCCc3ccc(C)cc3)cc21 (configuration not stated) was tested, and the outcome was “active”. For COc1cc(NS(=O)(=O)c2ccc3ccccc3c2)c2ncccc2c1, the outcome was “active”. For Cc1ccc(S(=O)(=O)Nc2cccc3cccnc23)c([N+](=O)[O-])c1, the outcome was “active”. For COc1ccc2cc3c(N)nn(C(=O)c4ccc(F)cc4)c3nc2c1, the outcome was “active”. In the case of O=C(NC(Nc1nc2ccc([N+](=O)[O-])cc2s1)(C(F)(F)F)C(F)(F)F)c1ccccc1Cl, the outcome was “active”. For Cn1ncc2c(N3CCN(c4ccc(Cl)c(Cl)c4)CC3)ncnc21, the outcome was “active”. COc1ccc(-c2cc(=O)oc3cc(OC(=O)C4CCCCC4)c(Cl)cc23)cc1 was tested, and the outcome was “active”. In the case of N=C1S/C(=C\c2ccco2)C(=O)N1c1nccs1, the outcome was “active”. For COc1cccc(CN(C)C(=O)CNC(=O)c2ccc(-c3ccccc3)cc2)c1OC, the outcome was “active”. In the case of O=c1cc(CSc2ccc(Cl)cc2)nc(-c2ccccn2)[nH]1, the outcome was “active”. For C/C(=N\NC(=O)c1ccc(Cl)cc1)c1ccccn1, the outcome was “active”. With Cc1onc(-c2c(F)cccc2Cl)c1C(=O)Nc1nnc(C(F)(F)F)s1 the outcome was “active”. For O=C(CCCc1nc(-c2ccc(Cl)cc2)no1)NC1CCCCC1, the outcome was “active”. Cn1nccc1C(=O)NC1CCCc2c1cnn2-c1ccc(F)cc1F (configuration not stated) was tested, and the outcome was “active”. In the case of CCC(=O)Nc1cccc(C(=O)/C=C/c2cc(Br)ccc2OC)c1, the outcome was “active”. With O=c1c2c(nc3c(-c4cccc(Br)c4)c[nH]n13)CCCC2 the outcome was “active”. In the case of Cc1cc(C(=O)NC2CCCc3c2cnn3-c2ccc(C)c(C)c2)n(C)n1 (configuration not stated), the outcome was “active”. For CC(C)(C)c1ccc(-c2noc(CCC(N)=O)n2)cc1, the outcome was “active”. For N#CC(C#N)=C(Nc1ccc(F)cc1)SCc1cccc(Br)c1, the outcome was “active”. With O=C(NCCc1ccccc1)c1ccc2c(c1)OCCCO2 the outcome was “active”. Cc1ccccc1Oc1cc(-n2ncc(Cl)c(Cl)c2=O)ncn1 was tested, and the outcome was “active”. For N#Cc1c(NC(=O)CSc2ncn[nH]2)sc2c1CCCC2, the outcome was “active”. With COC(=O)CCn1nnc(-c2ccc(C(C)C)cc2)n1 the outcome was “active”. With Cc1sc2ncnc(Sc3nnnn3-c3ccccc3)c2c1C the outcome was “active”. In the case of Cc1ccc(NC(=O)C2CCCN(c3ncnc4c3nc3n4CCCCC3)C2)nc1 (configuration not stated), the outcome was “active”. For O=C(Nc1nnc(-c2ccc(F)cc2)o1)c1cccc([N+](=O)[O-])c1, the outcome was “active”. For CCC(C)Cn1c([O-])cc2nn(-c3nc4ccccc4s3)c(=O)c-2c1C.[Na+] (configuration not stated), the outcome was “active”. For N#CC1=C(N)N2C(=C(C#N)C1c1ccc(Br)cc1)Nc1ccccc12 (configuration not stated), the outcome was “active”. In the case of COc1ccc(NC(=O)/C(Cl)=C(/Cl)S(=O)Cc2ccccc2Cl)cn1 (configuration not stated), the outcome was “active”. In the case of COc1ccc(-c2cc(C(F)(F)F)nc(S(C)(=O)=O)n2)cc1OC, the outcome was “active”. O=C(Sc1cccc2cccnc12)c1ccc(F)cc1 was tested, and the outcome was “active”. For S=c1[nH]nc(-c2cc(-c3ccccc3)n[nH]2)n1/N=C/C(Br)=C/c1ccccc1, the outcome was “active”. With O=[N+]([O-])c1cc(S(=O)(=O)Nc2cccc(C(F)(F)F)c2)ccc1-n1nnc2ccccc21 the outcome was “active”. For CC1=C(C(=O)OCc2ccc3c(c2)OCO3)C(c2ccc(F)cc2)NC(=O)N1 (configuration not stated), the outcome was “active”. Cc1ccc(C(=O)O/N=C(\N)c2ccccn2)c(C)c1 was tested, and the outcome was “active”. CCN(CC)S(=O)(=O)c1cccc(-n2c(O)c(C=Nc3ccccc3C(=O)O)c3ccccc3c2=O)c1 was tested, and the outcome was “active”. For COc1ccc(C(=O)CN2C(=O)c3ccccc3S2(=O)=O)cc1, the outcome was “active”. With Cc1c(C(=O)Nc2nonc2-c2ccc(F)cc2)oc2ccc(F)cc12 the outcome was “active”. With Cc1c(C#N)c(NC(=O)CCl)n(Cc2ccccc2)c1C the outcome was “active”. Cc1ccc(NC(=O)c2cc3c(s2)CCCC3)cc1S(=O)(=O)Nc1ccccc1Cl was tested, and the outcome was “active”. For Cc1ccc(S(=O)(=O)Nc2cccc3ncccc23)s1, the outcome was “active”. In the case of COc1ccc2cc3c(N)nn(C(=O)Cc4c[nH]c5ccccc45)c3nc2c1, the outcome was “active”. In the case of O=C(Nc1nc(-c2ccccc2)cs1)c1ccccc1NS(=O)(=O)c1ccc(F)cc1, the outcome was “active”. For Fc1ccc(NC(=S)NNc2ncc(C(F)(F)F)cc2Cl)c(F)c1, the outcome was “active”. For Cc1ccc2oc(Nc3nc(-c4ccccc4)cc(=O)[nH]3)nc2c1, the outcome was “active”. In the case of CCN(CC)S(=O)(=O)c1ccc(Oc2ccc(S(=O)(=O)N(CC)CC)cc2)cc1, the outcome was “active”. For N#Cc1c(NC(=O)CSc2ncn[nH]2)sc2c1CCCCC2, the outcome was “active”. In the case of NC(=O)c1sc2nc3c(c(-c4ccccc4)c2c1N)CCC3, the outcome was “active”. Cc1cccc(N(Cc2cc(=O)[nH]c3ccccc23)C(=O)CCl)c1 was tested, and the outcome was “active”. O=C(Cc1ccc(Cl)cc1)c1c[nH]c(C(=O)NCc2cccnc2)c1 was tested, and the outcome was “active”. O=C(Nc1ccc(Cl)cn1)C1CCN(c2ncnc3c2nc2n3CCCCC2)CC1 was tested, and the outcome was “active”. With Cc1ccc(S(=O)(=O)Nc2nc3ccccc3nc2Nc2cccc(S(=O)(=O)N3CCCC3)c2)cc1 the outcome was “active”. With c1ccc(CNc2ncnc3ccccc23)cc1 the outcome was “inactive”. For Cl.c1ccc(CNc2ncnc3ccccc23)cc1, the outcome was “active”. For O=C(COc1ccc2c(-c3ccccc3)cc(=O)oc2c1)Nc1ccc(CCO)cc1, the outcome was “active”. For Cc1cc(C(=O)CSc2nc3ccccc3c(=O)n2C)c(C)n1Cc1ccc2c(c1)OCO2, the outcome was “active”. With COc1cccc(CN(C)C(=O)c2cc(COc3ccc4ncccc4c3)on2)c1 the outcome was “active”. For CC1=CC(C)(C)Nc2ccc(OC(=O)CN3C(=O)CCC3=O)cc21, the outcome was “active”. For COC(=O)C1CCCCN1C(=O)c1cc(COc2cccc3cnccc23)on1 (configuration not stated), the outcome was “active”. In the case of CC(=O)Oc1c(C)cc(Cl)cc1C(=O)Nc1ccc([N+](=O)[O-])cc1Cl, the outcome was “active”. Cc1c(C(=O)N2CCN(Cc3ccc4c(c3)OCO4)CC2)sc2ncnc(N3CCN(c4ccccc4)CC3)c12 was tested, and the outcome was “active”. With COc1ccc(CN(C)Cc2nc(Cc3cccc(F)c3)no2)c2cccnc12 the outcome was “active”. Cc1ccc(C(=O)Sc2cccccc2=O)cc1 was tested, and the outcome was “active”.

— the GenesisPotency data set
